Most compounds without a hit are left out; they make up all but 8% or so of the library.
KB-3-1 tox – qHTS assay for MDR1-selective chemotherapeutics: Primary screen using the parental adenocarcinoma cell KB-3-1. AID 1347075, 2019. 1.4% of 400,000 active. Potency, µM (top dose mostly 46.1 µM), usual class: cytotoxic. KB-3-1 viability, CellTiter-Glo ATP luminescence, 72 h; note: nearly all actives have a fitted effect of over 60% in size
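KB-3-1 cells, DMEM (no phenol red) + 10% FBS; compound by pin transfer, 72 h, 37 °C. Readout: CellTiter-Glo luminescence after 10 min. Data normalized, curve-fitted.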
HT1080NT lethal – qHTS for induction of synthetic lethality in tumor cells producing 2HG: qHTS for the HT-1080-NT fibrosarcoma cell line; AID 686970, 2013; HT-1080-NT fibrosarcoma viability, CellTiter-Glo ATP luminescence, 48 h; Potency, µM (highest dose often 46.1 µM), hits mostly cytotoxic; 1.6% of 360,000 active;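 note: NT is the 2HG producing partner of a matched IDH1 knockdown line; nearly all actives have a fitted effect of over 55% in size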
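HT-1080-NT; 750 cells/well; 5% FBS RPMI; 48 h compound, 37 degrees C; CellTiter-Glo luminescence; curve fitting and curve-class assignment.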
HT1080 IDH1KD tx – qHTS for induction of synthetic lethality in tumor cells producing 2HG: qHTS for the HT-1080-IDH1KD cell line; HT-1080 IDH1 knockdown viability, ATP luminescence, 48 h; Potency, µM (doses to about 46.1 µM), most hits filed as cytotoxic; 2% of 360,000 active
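Viability of IDH1-knockdown HT-1080 fibrosarcoma cells was assessed by CellTiter-Glo after 48 h at 37 °C with titrated compound; concentration-effect curves were classified by fit quality and response size.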
MCF10A rerep – A quantitative high throughput screen for small molecules that induce DNA re-replication in MCF 10a normal breast cells; 2.9% of 350,000 active; Potency, µM (top dose mostly 46.1 µM), usual class: activators; MCF 10A DNA re-replication, Hoechst nuclear intensity, 48 h; note: nearly all actives have a fitted effect of over 50% in size
KB-V1 MDR tox – qHTS assay for MDR1-selective chemotherapeutics: Primary screen using the drug-selected MDR subline cells KB-V1; AID 1347076, 2019; 3.4% of 400,000 active; KB-V1 MDR cells viability, CellTiter-Glo, 72 h; Potency, µM (top dose mostly 46.1 µM), hits mostly cytotoxic; note: nearly all actives have a fitted effect of over 60% in size
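Cytotoxicity via CellTiter-Glo luminescence after 72 h compound exposure at 37 degrees C. Cells: drug-selected KB-V1 line, DMEM phenol-red free plus 10% FBS. Compounds tested at multiple concentrations; normalized data fitted to concentration-effect curves.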
SW480 rerep – A quantitative high throughput screen for small molecules that induce DNA re-replication in SW480 colon adenocarcinoma cells; SW480 DNA re-replication, Hoechst DNA content imaging, 48 h; Potency, µM (titrated, usually from 46.1 µM), most hits filed as activators; 1.8% of 340,000 active; AID 624297, 2012; note: nearly all actives have a fitted effect of over 55% in size
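Hoechst fluorescence of nuclei (405 nm excitation, 500-530 nm emission) measured by plate-scanning imager after 48 hr compound exposure at 37 C; re-replication scored as increased number of nuclei with elevated intensity.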
A number is an active result; i = inactive; ? = inconclusive; nt = no result shown; [ ] = remark or other dose. Calls come from the whole dose curve; as a rule, active = well fitted curve in the direction sought with a large enough effect; inconclusive = small, poorly fitted or top-dose-only effect, or another doubt; inactive = no such curve, though single readings can be large; an effect the other way counts as inactive or inconclusive.

SMILES | KB-3-1 tox | HT1080NT lethal | HT1080 IDH1KD tx | MCF10A rerep | KB-V1 MDR tox | SW480 rerep
O=C(Nc1cccc([N+](=O)[O-])c1)Nc1cccs1 | i | i | i | 0.651µM | i | i
O=C(Cn1c(=O)n(-c2cccc(Cl)c2)c(=O)c2sc3ccccc3c21)N1CCCC1 | i | nt | nt | nt | i | nt
Cc1ccnc2ccc3ccccc3c12 | 8.2µM | nt | nt | nt | i | nt
CCCc1ccc(S(=O)(=O)NCCc2ccncc2)cc1 | i | i | i | i | i | i
Cc1cccc(-n2c(SCC(=O)Nc3ncc(Cl)cc3Cl)nc3ccccc32)c1 | 2.91µM | ? | ? | i | ? | ?
CC1CC(C)CN(CC(=O)N2CCCc3c2c(=O)oc2ccc(OCc4ccccc4)cc32)C1 (stereo not drawn) | ? | ? | ? | ? | i | i
O=C(CCl)Nc1ccc(S(=O)(=O)NC2=NCCCCC2)cc1 | 15µM | ? | 18µM | 21µM | 16µM | ?
NC(=O)c1ccc(NC(=O)CCCN2C(=O)c3ccccc3C2=O)cc1 | i | i | i | i | i | i
N#Cc1ccc(OCC(=O)Nc2ccc(S(=O)(=O)N3CCOCC3)cc2)cc1 | i | i | i | i | i | i
COc1cc(C2=NOC(C(=O)N3CCN(c4ccc(F)cc4)CC3)C2)cc(OC)c1OC (stereo not drawn) | i | i[9.24 µM] | i | i | i | i
Cc1ccc(N=CC2=C(O)CC(c3ccc(Cl)cc3)CC2=O)cc1 (stereo not drawn) | i | i | i | i | i | i
Cc1cc(Nc2cccc([N+](=O)[O-])c2)n2c(nc3ccccc32)c1C#N | 5.2µM | ? | 16µM | 6.3µM | 3.3µM | ?
CCN(C1CCCCC1)S(=O)(=O)c1ccc(S(=O)(=O)NCc2ccncc2)cc1 | i | ? | ? | i | 7.31µM | i
Cc1noc(C)c1CSCC(=O)N(C)CC(=O)Nc1ccc(Cl)c(C(F)(F)F)c1 | i | i | i | i | i | i
O=C(c1cccs1)N1C[C@H](O)[C@@H](n2cc(C3CC3)nn2)C[C@@H]1c1ccccc1 | i | i | i | nt | i | nt
Cc1cc(C)c(C#N)c(SCC(=O)Nc2cc(C)on2)n1 | i | i | i | ? | 8.2µM | ?
O=[N+]([O-])c1ccc(O)c(-c2nc(-c3ccccc3)c(-c3cccs3)[nH]2)c1 | i | ? | ? | ? | i | ?
N#CCSc1nc2ccccc2c(=O)n1C1CCCCC1 | i | i | i | i | ? | i
COc1ccc(NC(=O)CCNC(=O)c2ccc([N+](=O)[O-])cc2)cc1S(=O)(=O)N1CCOCC1 | i | i | i | i | i | i
COC(=O)[C@]12CCCCC=C1N(CCc1ccc(OC)c(OC)c1)C(=O)[C@H](CC(=O)NCc1ccc(C)o1)C2 | i | i | i | nt | ? | nt
Cc1ccccc1C(=O)O/N=C(\N)Cc1cccs1 | ? | ? | 18.4µM | i | i | ?
CC(=O)c1cc(-c2ccc(F)cc2)n(CC(=O)Nc2cc(C)cc(C)c2)c1C | i | nt | nt | nt | i | nt
Cc1ccc(C(=O)N2CCN(c3ccccc3)CC2)cc1C | i | i | i | i | i | i
COc1ccc(C=NNc2ccc([N+](=O)[O-])cc2S(=O)(=O)Nc2ccccc2C(=O)O)cc1OC | i | i | i | 18µM | i | i
CCO[C@@H]1OC(C(=O)N2CCN(Cc3ccccc3)CC2)=C[C@H](c2cn(C(C)=O)c3ccccc23)[C@H]1CCCO | i | i | i | i | i | i[9.22 µM]
SMILES | KB-3-1 tox | HT1080NT lethal | HT1080 IDH1KD tx | MCF10A rerep | KB-V1 MDR tox | SW480 rerep
N#C/C(=C/c1ccc(Sc2nc3ccccc3[nH]2)o1)c1cccc(F)c1 | i | ? | ? | i | 7.31µM | ?
Oc1[nH]c2ccc(Br)cc2c1N=NC(=S)N1CCOCC1 | i | ? | 1µM | i | i | ?
COC(=O)[C@]12CCCCC=C1N(Cc1cccc3ccccc13)C(=O)[C@H](CC(=O)NCc1cccc3ccccc13)C2 | i | i | i | nt | i | nt
COc1ccc(-c2csc(C(C)(O)c3cccnc3)n2)cn1 (stereo not drawn) | i | i | i | nt | i | nt
C[n+]1cccc2ccc3c(c21)OC(N)=C(C#N)C3c1ccccc1 (stereo not drawn) | i | ? | ? | i | i | i
CCOC(=O)c1nnn(-c2nonc2N)c1-c1ccc(Br)cc1 | i | i | i | 0.651µM | i | i
Cc1ccc(-c2noc(CCC(=O)NCCN3CCN(Cc4ccccc4)CC3)n2)cc1 | ? | i | i | i | 16µM | i
OCCN(CC(O)Cn1ccc2ccccc21)CC(O)Cn1ccc2ccccc21 (stereo not drawn) | i | i | i | i | 15µM | i
CCOC(=O)N1CCN(S(=O)(=O)c2ccc3c(c2)SC(C)C(=O)N3)CC1 (stereo not drawn) | ? | i | i | i | 4.6µM | i
O=C(CN1C(=O)CCOc2ccccc21)Nc1cccc(S(=O)(=O)N2CCOCC2)c1 | i | i | i | i | ? | i
Cc1ccc(OCc2nc(-c3ccc(C(=O)NCc4ccc(OC(C)C)cc4)cc3)oc2C)cc1 | i | nt | nt | nt | i | nt
COCCNC(=O)CSC1=N/C(=C/c2ccc(Cl)c(Cl)c2)C(=O)N1c1ccccc1F | i | ? | ? | 9.2µM | i | ?
CCN(CC(=O)Nc1ccccc1OC)C(=O)C1CC2C=CC1C2 (stereo not drawn) | i | i | i | i | ? | i
Nc1ccccc1C(=O)Nc1cccc2ccccc12 | i | i | i | ? | i | ?
COc1ccc(C(=O)NCCNc2nc3ccc(C)cc3cc2C#N)cc1 | i | i | i | 21µM | i | ?
CCc1cc(C(c2ccncc2)N2CCN(C)CC2)c(NC(=O)c2ccccc2)s1 (stereo not drawn) | i | i | i | i | 21µM | i
O=C(COC(=O)c1cc(S(=O)(=O)N2CCOCC2)ccc1F)c1ccccc1 | i | i | i | ? | i | i
O=C(N/N=C/c1ccc([N+](=O)[O-])o1)c1ccncc1 | i | ? | 18.4µM | i | i | i
CCc1nnc(NC(=O)c2nc(Cl)ccc2Cl)s1 | i | i | i | i | ? | i
O=C(NCc1nnc(SCC(=O)N2CCCc3ccccc32)n1-c1ccccc1)c1cccc2ccccc12 | ? | i | i | i | 16.4µM | i
FC(F)(F)C(F)(F)C(F)(F)c1nc2nc(Cl)c(Cl)nc2[nH]1 | i | i | i | nt | i | nt
CC(NC(=O)CN(C)Cc1nc2ccccc2c(=O)[nH]1)c1ccccc1 (stereo not drawn) | i | i | i | i | i | i
O=C(c1cccc([N+](=O)[O-])c1)N1CCN(c2ccccn2)CC1 | i | i | i | i | i | 16µM

Source: PubChem
